Reference: PubChem BioAssay AID1159580 (chemical genetic matrix, 2015)
About 2,000 (36%) of roughly 5,500 compounds were called active. Inconclusive results (about 18%) are left out. Cut-off read from the data, not from the text of the source: active = normalized growth mostly below about 0.91 (no sharp cut-off); inconclusive = no clear call, values can overlap the other calls; inactive = mostly above about 0.92. Some of the results follow.

Assay: chemical genetic growth profiling, strain panel (AID 1159580);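 note: tested at 20 µM; growth read once vehicle control cultures reached saturation at 30 °C; 1 = growth at the plate median or of vehicle wells; lower values mean less growth of the strain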
Conditions: growth OD

Measured: normalized growth

Clc1ccc(C(c2ccc(Cl)cc2)C(Cl)(Cl)Cl)cc1
inactive: S. cerevisiae deletion strains, locus YJR043C, strain POL32, active compounds read low 0.996 | S. cerevisiae deletion strains, locus YJR075W, strain HOC1, active compounds read low 1.01 | S. cerevisiae deletion strains, locus YKL009W, strain mrt4, active compounds read low 0.992 | S. cerevisiae deletion strains, locus YKL068W, active compounds read low 1.02 | S. cerevisiae deletion strains, locus YKL085W, strain MDH1 (second series), active compounds read low 1.01 | S. cerevisiae deletion strains, locus YKL085W, strain MDH1, active compounds read low 1.01 | S. cerevisiae deletion strains, locus YKL160W, strain elf1, active compounds read low 1.01 | S. cerevisiae deletion strains, locus YKL190W, strain CNB1, active compounds read low 0.996 | S. cerevisiae deletion strains, locus YKR001C, strain vps1, active compounds read low 0.997 | S. cerevisiae deletion strains, locus YKR026C, strain gcn3, active compounds read low 1.01 | S. cerevisiae deletion strains, locus YKR091W, strain srl3, active compounds read low 1 | S. cerevisiae deletion strains, locus YLL001W, strain dnm1, active compounds read low 1.02 | S. cerevisiae deletion strains, locus YLL026W, active compounds read low 1.01 | S. cerevisiae deletion strains, locus YLL041C, strain sdh2, active compounds read low 1.01 | S. cerevisiae deletion strains, locus YLR027C, strain aat2, active compounds read low 1.01 | S. cerevisiae deletion strains, locus YLR039C, strain RIC1, active compounds read low 1.05 | S. cerevisiae deletion strains, locus YLR058C, strain SHM2, active compounds read low 1.02 | S. cerevisiae deletion strains, locus YLR102C, strain apc9, active compounds read low 0.992 | S. cerevisiae deletion strains, locus YLR221C, strain rsa3, active compounds read low 1.01 | S. cerevisiae deletion strains, locus YLR258W, strain gsy2, active compounds read low 1.01 | S. cerevisiae deletion strains, locus YLR262C, strain YPT6 (second series), active compounds read low 0.985 | S. cerevisiae deletion strains, locus YLR262C, strain YPT6, active compounds read low 0.999 | S. cerevisiae deletion strains, locus YLR268W, strain sec22, active compounds read low 1 | S. cerevisiae deletion strains, locus YLR320W, strain mms22, active compounds read low 0.99 | S. cerevisiae deletion strains, locus YLR330W, strain CHS5, active compounds read low 1.02 | S. cerevisiae deletion strains, locus YLR342W, strain FKS1 (second series), active compounds read low 1.04 | S. cerevisiae deletion strains, locus YLR342W, strain FKS1, active compounds read low 1.01 | S. cerevisiae deletion strains, locus YLR357W, strain rsc2, active compounds read low 1.03 | S. cerevisiae deletion strains, locus YLR370C, strain arc18, active compounds read low 1.01 | S. cerevisiae deletion strains, locus YLR371W, strain rom2, active compounds read low 0.995 | S. cerevisiae deletion strains, locus YLR384C, strain iki3, active compounds read low 1 | S. cerevisiae deletion strains, locus YLR418C, strain cdc73, active compounds read low 0.984 | S. cerevisiae deletion strains, locus YML016C, strain PPZ1, active compounds read low 1.03 | S. cerevisiae deletion strains, locus YML032C, strain rad52, active compounds read low 0.992 | S. cerevisiae deletion strains, locus YML120C, strain ndi1, active compounds read low 0.997 | S. cerevisiae deletion strains, locus YML124C, strain tub3, active compounds read low 1 | S. cerevisiae deletion strains, locus YMR058W, strain fet3, active compounds read low 1.01 | S. cerevisiae deletion strains, locus YMR078C, strain ctf18, active compounds read low 0.991 | S. cerevisiae deletion strains, locus YMR125W, strain sto1, active compounds read low 1.01 | S. cerevisiae deletion strains, locus YMR129W, active compounds read low 1.01 | S. cerevisiae deletion strains, locus YMR205C, strain PFK2, active compounds read low 0.977 | S. cerevisiae deletion strains, locus YMR223W, strain ubp8, active compounds read low 0.991 | S. cerevisiae deletion strains, locus YMR231W, strain pep5, active compounds read low 1.01 | S. cerevisiae deletion strains, locus YMR263W, strain SAP30, active compounds read low 1.02 | S. cerevisiae deletion strains, locus YMR307W, strain GAS1, active compounds read low 0.918 | S. cerevisiae deletion strains, locus YNL067W, strain RPL9B, active compounds read low 1.01 | S. cerevisiae deletion strains, locus YNL071W, strain lat1, active compounds read low 1.02 | S. cerevisiae deletion strains, locus YNL128W, strain TEP1, active compounds read low 1.02 | S. cerevisiae deletion strains, locus YNL153C, strain GIM3, active compounds read low 1.02 | S. cerevisiae deletion strains, locus YNL209W, strain ssb2, active compounds read low 1 | S. cerevisiae deletion strains, locus YNL233W, strain BNI4, active compounds read low 1.01 | S. cerevisiae deletion strains, locus YNL248C, strain rpa49, active compounds read low 1 | S. cerevisiae deletion strains, locus YNL250W, strain rad50, active compounds read low 1 | S. cerevisiae deletion strains, locus YNL271C, strain bni1, active compounds read low 0.997 | S. cerevisiae deletion strains, locus YNL298W, strain CLA4, active compounds read low 1.02 | S. cerevisiae deletion strains, locus YNL307C, strain MCK1, active compounds read low 0.963 | S. cerevisiae deletion strains, locus YNL322C, strain KRE1 (second series), active compounds read low 1.01 | S. cerevisiae deletion strains, locus YNL322C, strain KRE1, active compounds read low 1.02 | S. cerevisiae deletion strains, locus YNR049C, strain mso1, active compounds read low 1.01 | S. cerevisiae deletion strains, locus YNR052C, strain pop2, active compounds read low 0.991 | S. cerevisiae deletion strains, locus YOL006C, strain TOP1, active compounds read low 1.02 | S. cerevisiae deletion strains, locus YOL012C, strain htz1 1.14 | S. cerevisiae deletion strains, locus YOL147C, strain pex11, active compounds read low 1 | S. cerevisiae deletion strains, locus YOR001W, strain rrp6, active compounds read low 1.01 | S. cerevisiae deletion strains, locus YOR061W, strain CKA2, active compounds read low 1.01 | S. cerevisiae deletion strains, locus YOR069W, strain VPS5, active compounds read low 1.01 | S. cerevisiae deletion strains, locus YOR070C, strain gyp1, active compounds read low 1.01 | S. cerevisiae deletion strains, locus YOR080W, strain dia2, active compounds read low 1.01 | S. cerevisiae deletion strains, locus YOR083W, strain WHI5, active compounds read low 1.01 | S. cerevisiae deletion strains, locus YOR106W, strain vam3, active compounds read low 0.988 | S. cerevisiae deletion strains, locus YOR136W, strain idh2, active compounds read low 0.99 | S. cerevisiae deletion strains, locus YOR144C, strain elg1, active compounds read low 1 | S. cerevisiae deletion strains, locus YOR184W, strain ser1, active compounds read low 0.982 | S. cerevisiae deletion strains, locus YOR265W, strain rbl2, active compounds read low 1.01 | S. cerevisiae deletion strains, locus YOR270C, strain vph1, active compounds read low 1.01 | S. cerevisiae deletion strains, locus YOR290C, strain snf2, active compounds read low 1 | S. cerevisiae deletion strains, locus YOR316C, strain cot1, active compounds read low 1.01 | S. cerevisiae deletion strains, locus YPL051W, strain arl3, active compounds read low 1 | S. cerevisiae deletion strains, locus YPL055C, strain LGE1, active compounds read low 0.989 | S. cerevisiae deletion strains, locus YPL078C, strain atp4, active compounds read low 1.01 | S. cerevisiae deletion strains, locus YPL106C, strain sse1, active compounds read low 1.03 | S. cerevisiae deletion strains, locus YPL240C, strain hsp82, active compounds read low 0.999 | S. cerevisiae deletion strains, locus YPL241C, strain CIN2, active compounds read low 1.02 | S. cerevisiae deletion strains, locus YPR119W, strain clb2, active compounds read low 0.998 | S. cerevisiae deletion strains, locus YPR141C, strain kar3, active compounds read low 1.01 | S. cerevisiae deletion strains, locus YPR163C, strain tif3, active compounds read low 0.998 | S. cerevisiae deletion strains, locus YPR167C, strain met16, active compounds read low 0.997 | S. cerevisiae deletion strains, strain wtn01, active compounds read low 0.997 | S. cerevisiae strains, strain wild type, active compounds read low 1.01
